Rab2 wt GTP – changes GTP binding to wildtype dog Rab2A, up or down; GST-Rab2 wt beads, Bodipy-GTP binding, flow cytometry; GTP binding activity, % at 10 µM; 190,000 tested, 0.19% active; AID 760;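 active = GTP binding activity at least 20 points away from 100%, either lowered or raised; inconclusive = signal likely due to the compound's own green fluorescence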;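 also: 0% = beads with excess unlabeled GTP and 100% = no-compound control corrected for plate trend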
Rac1 wt GTP bind – modulators of human Rac1 wildtype GTP binding; GTP binding activity (% of control), % at 10 µM; P63000; 190,000 tested, 0.27% active; GST-Rac1 beads, fluorescent GTP binding, flow cytometry; actives lie on both sides; 0 = cold GTP competed, 100 = untreated;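 active = GTP binding activity at least 20 points away from the 100% control level, either lower or higher; inconclusive = compound flagged as likely green fluorescent, judged across all proteins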
Cdc42 wt GTP – human Cdc42 wildtype GTP binding change, either direction. percent activity (GTP binding), % at 10 µM. GST-Cdc42 beads, Bodipy-GTP binding, flow cytometry; actives lie on both sides. 190,000 tested, 0.2% active;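 active = percent activity GTP binding at least 20 points away from the 100% baseline, either down as inhibitor or up as activator; inconclusive = compound flagged as likely green fluorescent from well-wide comparison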;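 also: median bead fluorescence of bound Bodipy-FL-GTP at 100 nM; 0% = excess unlabeled GTP control and 100% = no compound control; below 100% means less GTP binding so inhibitor and above means activator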
Target sequence (P60953 whole entry, looked up): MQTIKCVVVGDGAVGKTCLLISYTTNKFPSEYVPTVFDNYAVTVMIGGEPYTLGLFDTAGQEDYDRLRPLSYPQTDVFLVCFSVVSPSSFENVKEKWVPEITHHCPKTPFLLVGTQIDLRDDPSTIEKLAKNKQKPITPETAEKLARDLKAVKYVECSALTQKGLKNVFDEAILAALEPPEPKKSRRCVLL
Rac1 act GTP bind – human Rac1 activated mutant GTP binding change; 190,000 tested, 0.11% active; P63000; percent activity (GTP binding), % at 10 µM; GST-Rac1 activated beads, fluorescent GTP binding, flow cytometry; actives lie on both sides; 100% means binding = to untreated wells; AID 764;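 active = GTP binding at least 20 percentage points away from the 100% baseline, in either direction, so actives lie on both sides; inconclusive = Compound likely fluorescent itself, or too few beads counted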
Rab7 wt GTP bind – dog Rab7 wildtype GTP binding, inhibitors and activators; GST-Rab7 beads, fluorescent GTP binding, flow cytometry; actives lie on both sides; untreated = 100%, excess cold GTP = 0%; GTP binding activity (percent of control), % at 10 µM; 190,000 tested, 0.055% active;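 active = fluorescent GTP binding to Rab7 beads changed by at least 20 points from the 100% baseline, either direction, mostly lower; inconclusive = compound itself probably fluorescent, or too few beads counted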;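 also: median green fluorescence of bound Bodipy-FL-GTP per Rab7 bead population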
HRas wt GTP – human HRas wildtype GTP binding, change in either direction | P01112 | GST-Ras wt beads, Bodipy-FL-GTP binding, flow cytometry; actives lie on both sides | GTP binding activity, % at 10 µM | 190,000 tested, 0.14% active;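 active = GTP binding activity at least 20% away from the 100% baseline, either lowered as inhibitor or raised as activator; inconclusive = flagged as likely green fluorescent, judged across all proteins in the well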;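 also: 0% = unlabeled GTP competition control and 100% = no-compound control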
Target sequence (P01112 whole entry, looked up): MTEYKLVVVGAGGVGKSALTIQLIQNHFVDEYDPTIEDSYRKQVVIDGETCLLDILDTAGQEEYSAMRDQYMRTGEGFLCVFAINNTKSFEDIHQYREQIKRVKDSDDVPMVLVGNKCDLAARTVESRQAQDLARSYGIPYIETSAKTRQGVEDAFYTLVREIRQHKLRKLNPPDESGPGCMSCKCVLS
Active calls of the source: *; [ ] = another dose, or the depositor's remark. A selection: hits, their analogues and other compounds. The true share with any hit is near 0.4%.

What do the screens show for `O=C(Cn1cnc2cc([N+](=O)[O-])ccc2c1=O)NCc1ccc(Cl)cc1`?
Rab2 wt GTP: 80.0; Rac1 wt GTP bind: 74.0*; Cdc42 wt GTP: 77.0*; Rac1 act GTP bind: 86.0; Rab7 wt GTP bind: 91.0; HRas wt GTP: 84.0

How did O=C(O)CC/C(=C\c1ccccc1[N+](=O)[O-])c1nc2ccccc2s1 do in these assays?
Rab2 wt GTP: 76.0*; Rac1 wt GTP bind: 81.0; Cdc42 wt GTP: 73.0*; Rac1 act GTP bind: 74.0*; Rab7 wt GTP bind: 90.0; HRas wt GTP: 80.0

How did Cc1cc(-c2n[nH]c(=S)n2/N=C/c2cc([N+](=O)[O-])ccc2Cl)n[nH]1 do in these assays?
Rab2 wt GTP: 74.0*; Rac1 wt GTP bind: 71.0*; Cdc42 wt GTP: 85.0; Rac1 act GTP bind: 85.0; Rab7 wt GTP bind: 87.0; HRas wt GTP: 77.0*

Results for Cc1cccc(CSc2ncccc2C(=O)O)c1 ?
Rab2 wt GTP: 132.0*[activator]; Rac1 wt GTP bind: 161.0*[activator]; Cdc42 wt GTP: 149.0*[activator]; Rac1 act GTP bind: 134.0*[activator]; Rab7 wt GTP bind: 120.0*[activator]; HRas wt GTP: 129.0*[activator]

What do the screens show for `O=C(O)c1cn(CCOc2ccccc2Cl)c2ccccc12`?
Rab2 wt GTP: 119.0; Rac1 wt GTP bind: 121.0*[activator]; Cdc42 wt GTP: 117.0; Rac1 act GTP bind: 115.0; Rab7 wt GTP bind: 113.0; HRas wt GTP: 113.0

What do the screens show for `C=C(C)Cn1c(C)cc(C)c(S(=O)(=O)c2cccc(C)c2)c1=O`?
Rab2 wt GTP: 100.0; Rac1 wt GTP bind: 98.0; Cdc42 wt GTP: 95.0; Rac1 act GTP bind: 97.0; Rab7 wt GTP bind: 103.0; HRas wt GTP: 99.0

How did CCCCn1c(SCC(=O)c2ccccc2)nc2c1c(=O)[nH]c(=O)n2C do in these assays?
Rab2 wt GTP: 36.0*; Rac1 wt GTP bind: 33.0*; Cdc42 wt GTP: 38.0*; Rac1 act GTP bind: 36.0*; Rab7 wt GTP bind: 21.0*; HRas wt GTP: 41.0*

How did COC(=O)Oc1ccc(/C=N/NC(=O)CSCc2ccc(Cl)cc2)cc1OC do in these assays?
Rab2 wt GTP: 98.0; Rac1 wt GTP bind: 100.0; Cdc42 wt GTP: 96.0; Rac1 act GTP bind: 97.0; Rab7 wt GTP bind: 99.0; HRas wt GTP: 97.0

Results for Cc1cc(C)c(C)c(C(=O)c2ccccc2C(=O)O)c1C ?
Rab2 wt GTP: 123.0*[activator]; Rac1 wt GTP bind: 150.0*[activator]; Cdc42 wt GTP: 132.0*[activator]; Rac1 act GTP bind: 129.0*[activator]; Rab7 wt GTP bind: 119.0; HRas wt GTP: 120.0*[activator]

Results for COCCNc1nnnc2c1sc1nc(N3CCOCC3)c3c(c12)CCCC3 ?
Rab2 wt GTP: 83.0; Rac1 wt GTP bind: 73.0*; Cdc42 wt GTP: 81.0; Rac1 act GTP bind: 88.0; Rab7 wt GTP bind: 95.0; HRas wt GTP: 82.0

What do the screens show for `O=c1[nH]c2ccccc2c2nc3ccccn3c12`?
Rab2 wt GTP: 92.0; Rac1 wt GTP bind: 99.0; Cdc42 wt GTP: 95.0; Rac1 act GTP bind: 95.0; Rab7 wt GTP bind: 94.0; HRas wt GTP: 93.0

How did COC(=O)c1cn(NC(=O)c2ccccc2[N+](=O)[O-])c(=O)c2ccccc12 do in these assays?
Rab2 wt GTP: 96.0; Rac1 wt GTP bind: 96.0; Cdc42 wt GTP: 94.0; Rac1 act GTP bind: 92.0; Rab7 wt GTP bind: 103.0; HRas wt GTP: 95.0

Results for COc1cc(/C=N/NC(=O)c2cc3ccccc3cc2O)ccc1OCCN1CCCCC1 ?
Rab2 wt GTP: 86.0; Rac1 wt GTP bind: 97.0; Cdc42 wt GTP: 97.0; Rac1 act GTP bind: 76.0*; Rab7 wt GTP bind: 88.0; HRas wt GTP: 85.0

Results for CC1Cc2ccccc2N1S(=O)(=O)c1cccc(C(=O)NCCCO)c1 (centres undefined) ?
Rab2 wt GTP: 112.0; Rac1 wt GTP bind: 123.0*[activator]; Cdc42 wt GTP: 113.0; Rac1 act GTP bind: 108.0; Rab7 wt GTP bind: 110.0; HRas wt GTP: 108.0

What do the screens show for `O=C(O)CCC(=O)Nc1ccc(C(=O)OC2CCCCC2)cc1`?
Rab2 wt GTP: 99.0; Rac1 wt GTP bind: 97.0; Cdc42 wt GTP: 97.0; Rac1 act GTP bind: 99.0; Rab7 wt GTP bind: 96.0; HRas wt GTP: 99.0

How did CC(C)C(NCc1c(Cl)cccc1Cl)C(=O)O (centres undefined) do in these assays?
Rab2 wt GTP: 115.0; Rac1 wt GTP bind: 124.0*[activator]; Cdc42 wt GTP: 118.0; Rac1 act GTP bind: 114.0; Rab7 wt GTP bind: 112.0; HRas wt GTP: 114.0

Results for Cc1cc2ccccn2c1C(=O)c1cc([N+](=O)[O-])cc([N+](=O)[O-])c1 ?
Rab2 wt GTP: 42.0*; Rac1 wt GTP bind: 32.0*; Cdc42 wt GTP: 42.0*; Rac1 act GTP bind: 37.0*; Rab7 wt GTP bind: 24.0*; HRas wt GTP: 45.0*

Results for COc1cc(/C=N/Nc2nc(C)nc3c2cnn3-c2ccccc2)ccc1O ?
Rab2 wt GTP: 79.0*; Rac1 wt GTP bind: 70.0*; Cdc42 wt GTP: 77.0*; Rac1 act GTP bind: 85.0; Rab7 wt GTP bind: 95.0; HRas wt GTP: 83.0

What do the screens show for `COc1ccccc1N(CC(=O)NC(C)(C)C)S(=O)(=O)c1cccs1`?
Rab2 wt GTP: 97.0; Rac1 wt GTP bind: 99.0; Cdc42 wt GTP: 97.0; Rac1 act GTP bind: 102.0; Rab7 wt GTP bind: 97.0; HRas wt GTP: 99.0

What do the screens show for `O=C(OC1CCCCC1)c1ccc(NC(=O)C2CCCCC2)cc1`?
Rab2 wt GTP: 99.0; Rac1 wt GTP bind: 99.0; Cdc42 wt GTP: 79.0*; Rac1 act GTP bind: 99.0; Rab7 wt GTP bind: 95.0; HRas wt GTP: 97.0

Results for O=C1Nc2ccc(Br)cc2C12NNc1ccccc1O2 (centres undefined) ?
Rab2 wt GTP: 83.0; Rac1 wt GTP bind: 84.0; Cdc42 wt GTP: 79.0*; Rac1 act GTP bind: 89.0; Rab7 wt GTP bind: 96.0; HRas wt GTP: 82.0

How did CCOC(=O)c1cnc(SCc2ccc(C)cc2)nc1N do in these assays?
Rab2 wt GTP: 105.0; Rac1 wt GTP bind: 120.0*[activator]; Cdc42 wt GTP: 107.0; Rac1 act GTP bind: 104.0; Rab7 wt GTP bind: 101.0; HRas wt GTP: 103.0

What do the screens show for `C/C(=N\NS(=O)(=O)c1cccc([N+](=O)[O-])c1)c1cccnc1`?
Rab2 wt GTP: 99.0; Rac1 wt GTP bind: 98.0; Cdc42 wt GTP: 99.0; Rac1 act GTP bind: 95.0; Rab7 wt GTP bind: 95.0; HRas wt GTP: 95.0

What do the screens show for `Oc1ccc(/C=N/Nc2nc(-c3ccc(Cl)cc3)cc(C(F)(F)F)n2)cc1`?
Rab2 wt GTP: 98.0; Rac1 wt GTP bind: 102.0; Cdc42 wt GTP: 100.0; Rac1 act GTP bind: 98.0; Rab7 wt GTP bind: 100.0; HRas wt GTP: 99.0

How did Cc1ccc(NC(=O)C2=C(c3ccccc3)S(=O)(=O)CCS2(=O)=O)cc1 do in these assays?
Rab2 wt GTP: 84.0; Rac1 wt GTP bind: 83.0; Cdc42 wt GTP: 78.0*; Rac1 act GTP bind: 82.0; Rab7 wt GTP bind: 94.0; HRas wt GTP: 86.0

Results for COC(=O)c1sccc1-n1cccc1C(=O)C(=O)N1CCOCC1 ?
Rab2 wt GTP: 98.0; Rac1 wt GTP bind: 95.0; Cdc42 wt GTP: 96.0; Rac1 act GTP bind: 96.0; Rab7 wt GTP bind: 95.0; HRas wt GTP: 97.0

From PubChem BioAssay
